From PubChem BioAssay
The list is not random: actives were taken first. Their share in the collection is about 6%.
DRD3 agonist: activates the human D3 dopamine receptor. P35462. max activation, %. AID 652048. 410,000 compounds, 0.58% hits. D3R DiscoveRx beta-arrestin cells, luminescence, 90 min; in the data active means max activation above about 30%
Target sequence (P35462 whole entry, looked up): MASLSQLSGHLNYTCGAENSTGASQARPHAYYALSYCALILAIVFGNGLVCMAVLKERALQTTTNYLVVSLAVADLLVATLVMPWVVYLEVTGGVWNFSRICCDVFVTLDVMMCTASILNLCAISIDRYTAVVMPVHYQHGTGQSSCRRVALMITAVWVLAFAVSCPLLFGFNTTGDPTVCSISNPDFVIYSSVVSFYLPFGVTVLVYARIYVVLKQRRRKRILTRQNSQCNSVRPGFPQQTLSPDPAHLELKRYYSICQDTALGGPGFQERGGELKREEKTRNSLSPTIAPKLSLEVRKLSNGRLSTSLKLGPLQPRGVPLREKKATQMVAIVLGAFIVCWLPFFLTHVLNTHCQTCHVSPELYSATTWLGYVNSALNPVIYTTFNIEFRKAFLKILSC
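Cells at 1500/well, incubated overnight, then treated with pinned compounds (dopamine as control) for 90 min at 37 degrees C. DiscoveRx reagent added for 30 - 60 minutes at room temperature; luminescence read.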
Chronic BCR inh: blocks chronic active B-cell receptor signaling | 340,000 compounds, 0.05% hits | AID 493014 | Potency, µM (doses to about 46.1 µM), actives largely listed as inhibitors | ABC-DLBCL IkBa-CBG/CBR reporter, luminescence ratio, 4 h; active means well fitted inhibition curve with a large enough effect in the signal ratio, with a control signal flat, not every such curve was filed as active; inconclusive means small, poorly fitted or top-dose-only effect, or effect the other way, or a change in a side signal; the % refers to the signal ratio
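TMD8 human ABC-DLBCL cells with doxycycline-inducible IκBα–green luciferase fusion and unfused red luciferase, in 0.5% FBS medium; compounds up to 46 uM, 4 h at 37C. Green/red luminescence ratio, filter-overlap corrected, fitted to concentration-response curves.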
D3 antag: antagonists of human D3 dopamine receptor. D3R cells, DiscoveRx beta-arrestin luminescence, antagonist mode; active compounds read low. P35462. AID 652054. max response, negative = inhibition, %. 360,000 compounds, 2.5% hits; in the data active means max response below about -50%; inconclusive means no clear call, values can overlap the other calls
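Cells expressing the human receptor were seeded at 1500 cells/well, incubated overnight at 37 degrees C in 5% CO2, then exposed to library compounds with dopamine controls for 90 minutes at 37 degrees C before luminescent detection.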
D1 ag: human D1 receptor agonism. activation, % at 2 µM. 360,000 compounds, 1% hits. AID 504660. HEK293 T-REx D1 cells, calcium flux, agonist mode. P21728; in the data active means activation above about 30%
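Tetracycline-induced HEK293 TREx D1 cells, force-coupled to calcium signalling, were dye-loaded with a no-wash calcium kit. Compound was pin-added after a 10 s baseline. Fluorescence was read kinetically at 1 cycle/s for 180 s, with calcium rises flagged as agonism.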
D1 PAM: human D1 dopamine receptor positive modulation; P21728; AID 504651; HEK293 TREx D1 cells, calcium flux, dopamine EC20 potentiation; 360,000 compounds, 0.036% hits; potentiation, % at 10 µM; in the data active means potentiation above about 30%
D1 antag: human D1 dopamine receptor antagonism; P21728; activity change, negative = inhibition, % at 10 µM; 360,000 compounds, 3.2% hits; HEK293 TREx D1 cells, calcium flux, dopamine EC80; active compounds read low; in the data active means activity change below about -30%
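Inducible Hek293 Trex D1 cells (tetracycline, overnight, 30 C). Calcium dye 30–90 min RT. Antagonist mode: EC80 dopamine added after 180 s compound read.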
Hits are given with their value.

Screening CN(CC(=O)Nc1ccc(Cl)c(C(F)(F)F)c1)C(=O)c1ccc(OCC2CCCO2)cc1 (centres undefined) returned DRD3 agonist inactive, Chronic BCR inh inactive, D3 antag inactive, D1 ag inactive, D1 PAM inactive and D1 antag -48.9.
`CCOC(=O)C1=C(C)NC(C)=C(C(=O)OCC)C1c1ccc(OC)c(OC)c1` gave DRD3 agonist inactive and D3 antag inactive.
Screening O=C(NCc1cccnc1)C(=O)NCC(c1ccco1)N1CCN(c2ccccc2F)CC1 (centres undefined) returned DRD3 agonist 50.6, Chronic BCR inh inactive, D3 antag inactive, D1 ag inactive, D1 PAM inactive and D1 antag inactive.
`Cc1cccc(NC(=O)C(Cc2ccccc2)NS(=O)(=O)c2ccc3c(c2)c(=O)n(C)c(=O)n3C)c1` (centres undefined) gave DRD3 agonist inactive, D1 ag inactive, D1 PAM inactive and D1 antag inactive.
Screening CCCN(C(=O)Cn1cnc2onc(-c3ccc(F)cc3)c2c1=O)c1cccc(Cl)c1 returned DRD3 agonist inactive, D1 ag inactive, D1 PAM inactive and D1 antag inactive.
`O=C(OCc1cn([C@@H]2C[C@H](c3ccc(Cl)cc3)N(C(=O)c3cccs3)C[C@H]2O)nn1)c1ccccc1` gave DRD3 agonist inactive and D3 antag inactive.
O=C1CN(C(=S)Nc2ccccc2Cl)CCN1 was read as DRD3 agonist 45, Chronic BCR inh inactive, D3 antag inactive, D1 ag inactive, D1 PAM inactive and D1 antag inactive.
For Cc1ccc2c(c1)c1c(c(=O)n(-c3ccccc3C)c(=O)n1CC(=O)NCc1ccccc1)n2C the results were DRD3 agonist inactive, D1 ag inactive, D1 PAM inactive and D1 antag inactive.
CCCc1cc(C(=O)N2CCCN(C)CC2)cs1 was read as DRD3 agonist inactive, Chronic BCR inh inactive, D3 antag inactive, D1 ag inactive, D1 PAM inactive and D1 antag inactive.
CC/C(=N\Nc1ccccc1[N+](=O)[O-])c1ccc(O)cc1 was read as DRD3 agonist inactive, Chronic BCR inh inactive, D3 antag -57, D1 ag inactive, D1 PAM inactive and D1 antag inactive.
Screening O=C(Nc1ccccc1C(=O)Nc1ccccn1)c1cc(F)c(F)cc1Cl returned DRD3 agonist inactive, Chronic BCR inh inactive, D3 antag inactive, D1 ag inactive, D1 PAM inactive and D1 antag -31.
Screening Cc1noc(C)c1C(=O)Nc1nc(-c2cc(F)ccc2F)cs1 returned DRD3 agonist inactive, Chronic BCR inh inactive, D3 antag inactive, D1 ag inactive, D1 PAM inactive and D1 antag -32.
For COc1cc2c(cc1OC)CN(C(=O)CSc1ccc(F)cc1)CC2 the results were DRD3 agonist inactive, Chronic BCR inh inactive, D3 antag inactive, D1 ag inactive, D1 PAM inactive and D1 antag -87.
For COc1ccc(C2c3c(oc4ccc(F)cc4c3=O)C(=O)N2Cc2ccc3c(c2)OCO3)cc1 (centres undefined) the results were DRD3 agonist inactive, D1 ag inactive, D1 PAM inactive and D1 antag inactive.
COCCn1c(-c2ccccc2)nc2oc3cc(OC)ccc3c(=O)c2c1=O was read as DRD3 agonist inactive, Chronic BCR inh inactive, D3 antag inactive, D1 ag inactive, D1 PAM inactive and D1 antag inactive.
Cc1ccc(S(=O)(=O)N2CCN(c3ccccc3)CC2)cc1C(N)=O was read as DRD3 agonist 34, Chronic BCR inh inactive, D3 antag inactive, D1 ag inactive, D1 PAM inactive and D1 antag inactive.
Screening O=C(Nc1ccc(Br)cc1F)c1cc(S(=O)(=O)NC2CCCCC2)ccc1F returned DRD3 agonist inactive, Chronic BCR inh inconclusive, D1 ag inactive, D1 PAM inactive and D1 antag inactive.
Screening CSc1nc(-c2ccc(Cl)cc2)nc(N)c1C#N returned DRD3 agonist inactive, Chronic BCR inh inconclusive, D3 antag inactive, D1 ag inactive, D1 PAM inactive and D1 antag inactive.
`COc1ccc(NC(=O)COC(=O)C2CCCN2C(=O)OC(C)(C)C)cc1Cl` (centres undefined) gave DRD3 agonist inactive and D3 antag inactive.
`Cc1ccc(-n2c(=S)[nH]c3nc4c(cc3c2=O)COC(C)(C)C4)cc1` gave DRD3 agonist inactive, Chronic BCR inh inactive, D3 antag inactive, D1 ag inactive, D1 PAM inactive and D1 antag -48.
Cc1cc2c(=O)n(C)c(SCC(=O)Nc3ccccc3)nc2s1 was read as DRD3 agonist inactive, Chronic BCR inh inactive, D3 antag inactive, D1 ag inactive, D1 PAM inactive and D1 antag inactive.
`COC(=O)c1cc(OC)c(OC)cc1NC(=O)c1c(-c2ccccc2Cl)noc1C` gave DRD3 agonist 44.3, Chronic BCR inh inactive, D3 antag inactive, D1 ag inactive, D1 PAM inactive and D1 antag inactive.
Fc1ccc(NC(=S)N2CCN(c3cccc(C(F)(F)F)c3)CC2)cc1 was read as DRD3 agonist inactive, Chronic BCR inh inactive, D3 antag inconclusive, D1 ag inactive, D1 PAM inactive and D1 antag -38.
COC(=O)c1sc(NC(=O)COc2ccc(C)cc2)nc1C was read as DRD3 agonist inactive, Chronic BCR inh inconclusive, D3 antag inactive, D1 ag inactive, D1 PAM inactive and D1 antag inactive.
`CCCOc1ccc(C(=O)NC(=S)NNC(=O)c2c(-c3ccccc3)noc2C)cc1` gave DRD3 agonist inactive, Chronic BCR inh inactive, D3 antag inactive, D1 ag 207, D1 PAM inactive and D1 antag inactive.
Screening CCCC(O)c1nc2ccccc2n1Cc1ccccc1OC (centres undefined) returned DRD3 agonist inactive, D1 ag inactive, D1 PAM inactive and D1 antag inactive.
Screening OC[C@@H]1[C@@H](c2ccc(Cl)cc2)C(c2ccc(F)cc2)=NN1c1ccccc1 returned DRD3 agonist inactive, Chronic BCR inh inactive and D3 antag inactive.
Screening NC(=O)c1cccc(Nc2nc(C(N)COCc3ccccc3)cs2)n1 (centres undefined) returned DRD3 agonist inactive and D3 antag -64.6.
For CC(=O)c1sc(-c2ccc(F)cc2)cc1NS(=O)(=O)c1ccccc1 the results were DRD3 agonist inactive, Chronic BCR inh inactive, D3 antag inactive, D1 ag inactive, D1 PAM inactive and D1 antag -41.5.
Screening O=C(CN(Cc1ccc(F)cc1)C(=O)CCC(=O)Nc1nccs1)NCc1ccccc1 returned DRD3 agonist inactive, Chronic BCR inh inactive, D3 antag inactive, D1 ag inactive, D1 PAM inactive and D1 antag -91.
